From the supplement of paper PMC6992640

How the values were obtained:
HCI01 = cells of a triple-negative basal-like breast cancer xenograft; test: cell viability of combination (% of vehicle); higher = less cytotoxic; settings: 1 µM; 72 h; partner dose: 10 nM
Procedure: (§1)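 PDX cells were treated for 72 h with each drug at 1 µM plus afatinib (10 nM; 1 µM for WHIM30). Luciferase viability is expressed as percent of vehicle.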

WHIM2 = cells of a triple-negative basal-like breast cancer xenograft; test: as above; settings: 1 µM; 72 h; partner dose: 10 nM
Procedure: as §1

For `CC(C)(C)c1ccc(C(O)CCCN2CCC(C(O)(c3ccccc3)c3ccccc3)CC2)cc1` (stereo not given) [Terfenadine] + CN(C)C/C=C/C(=O)Nc1cc2c(Nc3ccc(F)c(Cl)c3)ncnc2cc1O[C@H]1CCOC1 [Afatinib], the “cell viability of combination” value (HCI01) was 52.8 and the “cell viability of combination” value (WHIM2) was 51.1.
With `O=C(C=Cn1cnc(-c2cc(C(F)(F)F)cc(C(F)(F)F)c2)n1)NNc1cnccn1` + CN(C)C/C=C/C(=O)Nc1cc2c(Nc3ccc(F)c(Cl)c3)ncnc2cc1O[C@H]1CCOC1 [Afatinib] the “cell viability of combination” value (HCI01) was 39.3 and the “cell viability of combination” value (WHIM2) was 41.9.
For `COc1cc2c(Oc3ccc4[nH]c(C)cc4c3F)ncnc2cc1OCCCN1CCCC1` [Cediranib (AZD217)] + CN(C)C/C=C/C(=O)Nc1cc2c(Nc3ccc(F)c(Cl)c3)ncnc2cc1O[C@H]1CCOC1 [Afatinib], the “cell viability of combination” value (HCI01) was 47.5 and the “cell viability of combination” value (WHIM2) was 31.6.
`O=C(O)c1cc(O)c(O)c(O)c1` [Gallic acid] + CN(C)C/C=C/C(=O)Nc1cc2c(Nc3ccc(F)c(Cl)c3)ncnc2cc1O[C@H]1CCOC1 [Afatinib] was tested, and the “cell viability of combination” value (HCI01) was 51.4 and the “cell viability of combination” value (WHIM2) was 46.3.
For `CCCSc1nc(NC2CC2c2ccc(F)c(F)c2)c2nnn(C3CC(OCCO)C(O)C3O)c2n1` (stereo not given) [Ticagrelor] + CN(C)C/C=C/C(=O)Nc1cc2c(Nc3ccc(F)c(Cl)c3)ncnc2cc1O[C@H]1CCOC1 [Afatinib], the “cell viability of combination” value (HCI01) was 57.8 and the “cell viability of combination” value (WHIM2) was 43.
In the case of `CC(C)CC(NC(=O)C(NC(=O)c1cccc(-c2ccccc2)n1)C(C)O)B(O)O` (stereo not given) + CN(C)C/C=C/C(=O)Nc1cc2c(Nc3ccc(F)c(Cl)c3)ncnc2cc1O[C@H]1CCOC1 [Afatinib], the “cell viability of combination” value (HCI01) is reported as 34.1 and the “cell viability of combination” value (WHIM2) is reported as 97.
In the case of `COc1cc2nccc(Oc3ccc(NC(=O)NC4CC4)c(Cl)c3)c2cc1C(N)=O` [Lenvatinib (E7080)] + CN(C)C/C=C/C(=O)Nc1cc2c(Nc3ccc(F)c(Cl)c3)ncnc2cc1O[C@H]1CCOC1 [Afatinib], the “cell viability of combination” value (HCI01) is reported as 40 and the “cell viability of combination” value (WHIM2) is reported as 32.5.
With `Cl.Nc1ccn(C2OC(CO)C(O)C2O)c(=O)n1` (stereo not given) [Cytarabine hydrochloride] + CN(C)C/C=C/C(=O)Nc1cc2c(Nc3ccc(F)c(Cl)c3)ncnc2cc1O[C@H]1CCOC1 [Afatinib] the “cell viability of combination” value (HCI01) was 46.6 and the “cell viability of combination” value (WHIM2) was 40.3.
`COCCn1c2c([n+](Cc3cnccn3)c1C)C(=O)c1ccccc1C2=O.[Br-]` + CN(C)C/C=C/C(=O)Nc1cc2c(Nc3ccc(F)c(Cl)c3)ncnc2cc1O[C@H]1CCOC1 [Afatinib] was tested, and the “cell viability of combination” value (HCI01) was 18.3 and the “cell viability of combination” value (WHIM2) was 11.8.
`CSc1ccc2c(c1)N(CCC1CCCCN1C)c1ccccc1S2.Cl` (stereo not given) [Thioridazine HCl] + CN(C)C/C=C/C(=O)Nc1cc2c(Nc3ccc(F)c(Cl)c3)ncnc2cc1O[C@H]1CCOC1 [Afatinib] was tested, and the “cell viability of combination” value (HCI01) was 61.8 and the “cell viability of combination” value (WHIM2) was 47.4.
With `Cc1nc(NC(=O)N2CCCC2C(N)=O)sc1-c1ccnc(C(C)(C)C(F)(F)F)c1` (stereo not given) + CN(C)C/C=C/C(=O)Nc1cc2c(Nc3ccc(F)c(Cl)c3)ncnc2cc1O[C@H]1CCOC1 [Afatinib] the “cell viability of combination” value (HCI01) was 46.9 and the “cell viability of combination” value (WHIM2) was 37.9.
For `Clc1ccc(C(Cn2ccnc2)OCc2ccsc2Cl)c(Cl)c1` (stereo not given) [Tioconazole] + CN(C)C/C=C/C(=O)Nc1cc2c(Nc3ccc(F)c(Cl)c3)ncnc2cc1O[C@H]1CCOC1 [Afatinib], the “cell viability of combination” value (HCI01) was 65.4 and the “cell viability of combination” value (WHIM2) was 47.5.
`CCCCCCCCOc1ccccc1C(=O)Nc1ccc(C(=O)OCC[N+](C)(CC)CC)cc1.[Br-]` [Otilonium Bromide] + CN(C)C/C=C/C(=O)Nc1cc2c(Nc3ccc(F)c(Cl)c3)ncnc2cc1O[C@H]1CCOC1 [Afatinib] was tested, and the “cell viability of combination” value (HCI01) was 52.9 and the “cell viability of combination” value (WHIM2) was 53.9.
With `COc1ccc2c(O[C@H]3CC4C(=O)N(C)CCCC/C=C\[C@H]5C[C@@]5(C(=O)NS(=O)(=O)C5CC5)NC(=O)[C@@H]4C3)cc(-c3nc(C(C)C)cs3)nc2c1C` (stereo not given in full) [Simeprevir] + CN(C)C/C=C/C(=O)Nc1cc2c(Nc3ccc(F)c(Cl)c3)ncnc2cc1O[C@H]1CCOC1 [Afatinib] the “cell viability of combination” value (HCI01) was 53.9 and the “cell viability of combination” value (WHIM2) was 46.8.
With `C=C1C(=CC=C2CCCC3(C)C2CCC3C(C)CCCC(C)C)CC(O)CC1O` (stereo not given) [Alfacalcidol] + CN(C)C/C=C/C(=O)Nc1cc2c(Nc3ccc(F)c(Cl)c3)ncnc2cc1O[C@H]1CCOC1 [Afatinib] the “cell viability of combination” value (HCI01) was 42.1 and the “cell viability of combination” value (WHIM2) was 34.4.
`CN1CCN(c2ccc(C(=O)/N=c3\[nH][nH]c4ccc(Cc5cc(F)cc(F)c5)cc34)c(NC3CCOCC3)c2)CC1` [Entrectinib] + CN(C)C/C=C/C(=O)Nc1cc2c(Nc3ccc(F)c(Cl)c3)ncnc2cc1O[C@H]1CCOC1 [Afatinib] was tested, and the “cell viability of combination” value (HCI01) was 57.5 and the “cell viability of combination” value (WHIM2) was 38.5.
In the case of `CC(C)C[C@H](NC(=O)[C@H](Cc1ccccc1)NC(=O)c1cnccn1)B(O)O` [Bortezomib] + CN(C)C/C=C/C(=O)Nc1cc2c(Nc3ccc(F)c(Cl)c3)ncnc2cc1O[C@H]1CCOC1 [Afatinib], the “cell viability of combination” value (HCI01) is reported as 22.5 and the “cell viability of combination” value (WHIM2) is reported as 14.4.
For `COc1ncc(-c2ccc3nccc(-c4ccnnc4)c3c2)cc1NS(=O)(=O)c1ccc(F)cc1F` + CN(C)C/C=C/C(=O)Nc1cc2c(Nc3ccc(F)c(Cl)c3)ncnc2cc1O[C@H]1CCOC1 [Afatinib], the “cell viability of combination” value (HCI01) was 28.7 and the “cell viability of combination” value (WHIM2) was 15.7.
With `CCC(=C(c1ccccc1)c1ccc(OCCN(C)C)cc1)c1ccccc1.O=C(O)CC(O)(CC(=O)O)C(=O)O` [Tamoxifen Citrate] + CN(C)C/C=C/C(=O)Nc1cc2c(Nc3ccc(F)c(Cl)c3)ncnc2cc1O[C@H]1CCOC1 [Afatinib] the “cell viability of combination” value (HCI01) was 65 and the “cell viability of combination” value (WHIM2) was 51.
With `CCc1cnn2c(NCc3ccc[n+]([O-])c3)cc(N3CCCCC3CCO)nc12` (stereo not given) + CN(C)C/C=C/C(=O)Nc1cc2c(Nc3ccc(F)c(Cl)c3)ncnc2cc1O[C@H]1CCOC1 [Afatinib] the “cell viability of combination” value (HCI01) was 25.6 and the “cell viability of combination” value (WHIM2) was 16.4.
With `CC(C)C(=O)OCC(=O)[C@@]12O[C@H](C3CCCCC3)O[C@@H]1C[C@H]1[C@@H]3CCC4=CC(=O)C=C[C@]4(C)[C@H]3[C@@H](O)C[C@@]12C` [Ciclesonide] + CN(C)C/C=C/C(=O)Nc1cc2c(Nc3ccc(F)c(Cl)c3)ncnc2cc1O[C@H]1CCOC1 [Afatinib] the “cell viability of combination” value (HCI01) was 67.5 and the “cell viability of combination” value (WHIM2) was 41.3.
In the case of `COC(=O)NC(C(=O)NC(Cc1ccccc1)C(O)CN(Cc1ccc(-c2ccccn2)cc1)NC(=O)C(NC(=O)OC)C(C)(C)C)C(C)(C)C` (stereo not given) [Atazanavir] + CN(C)C/C=C/C(=O)Nc1cc2c(Nc3ccc(F)c(Cl)c3)ncnc2cc1O[C@H]1CCOC1 [Afatinib], the “cell viability of combination” value (HCI01) is reported as 48.8 and the “cell viability of combination” value (WHIM2) is reported as 54.
With `Cl.Fc1ccc(C2CCNCC2COc2ccc3c(c2)OCO3)cc1` (stereo not given) [Paroxetine HCl] + CN(C)C/C=C/C(=O)Nc1cc2c(Nc3ccc(F)c(Cl)c3)ncnc2cc1O[C@H]1CCOC1 [Afatinib] the “cell viability of combination” value (HCI01) was 52.3 and the “cell viability of combination” value (WHIM2) was 49.6.
In the case of `O=C(NC1CCN(CCCCC2(C(=O)NCC(F)(F)F)c3ccccc3-c3ccccc32)CC1)c1ccccc1-c1ccc(C(F)(F)F)cc1` [Lomitapide] + CN(C)C/C=C/C(=O)Nc1cc2c(Nc3ccc(F)c(Cl)c3)ncnc2cc1O[C@H]1CCOC1 [Afatinib], the “cell viability of combination” value (HCI01) is reported as 55 and the “cell viability of combination” value (WHIM2) is reported as 27.4.
`CCOc1nc2cccc(C(=O)OC(C)OC(=O)OC3CCCCC3)c2n1Cc1ccc(-c2ccccc2-c2nn[nH]n2)cc1` (stereo not given) [Candesartan Cilexetil] + CN(C)C/C=C/C(=O)Nc1cc2c(Nc3ccc(F)c(Cl)c3)ncnc2cc1O[C@H]1CCOC1 [Afatinib] was tested, and the “cell viability of combination” value (HCI01) was 55.5 and the “cell viability of combination” value (WHIM2) was 50.8.
With `CC1(C)CCC(c2ccc(Cl)cc2)=C(CN2CCN(c3ccc(C(=O)NS(=O)(=O)c4ccc(NC(CCN5CCOCC5)CSc5ccccc5)c(S(=O)(=O)C(F)(F)F)c4)cc3)CC2)C1` (stereo not given) [ABT-263 (Navitoclax)] + CN(C)C/C=C/C(=O)Nc1cc2c(Nc3ccc(F)c(Cl)c3)ncnc2cc1O[C@H]1CCOC1 [Afatinib] the “cell viability of combination” value (HCI01) was 33 and the “cell viability of combination” value (WHIM2) was 29.5.
With `CO[C@@]12[C@H](COC(N)=O)C3=C(C(=O)C(C)=C(N)C3=O)N1C[C@@H]1N[C@@H]12` [Mitomycin C] + CN(C)C/C=C/C(=O)Nc1cc2c(Nc3ccc(F)c(Cl)c3)ncnc2cc1O[C@H]1CCOC1 [Afatinib] the “cell viability of combination” value (HCI01) was 36 and the “cell viability of combination” value (WHIM2) was 35.1.
In the case of `CCCCc1oc2ccc(NS(C)(=O)=O)cc2c1C(=O)c1ccc(OCCCN(CCCC)CCCC)cc1.Cl` [Dronedarone HCl] + CN(C)C/C=C/C(=O)Nc1cc2c(Nc3ccc(F)c(Cl)c3)ncnc2cc1O[C@H]1CCOC1 [Afatinib], the “cell viability of combination” value (HCI01) is reported as 54.4 and the “cell viability of combination” value (WHIM2) is reported as 52.5.
With `Nc1ccn(C2OC(CO)C(O)C2O)c(=O)n1` (stereo not given) [Cytarabine] + CN(C)C/C=C/C(=O)Nc1cc2c(Nc3ccc(F)c(Cl)c3)ncnc2cc1O[C@H]1CCOC1 [Afatinib] the “cell viability of combination” value (HCI01) was 44.3 and the “cell viability of combination” value (WHIM2) was 38.3.
In the case of `Cc1cc(Nc2ncc(Cl)c(Nc3ccccc3S(=O)(=O)C(C)C)n2)c(OC(C)C)cc1C1CCNCC1` + CN(C)C/C=C/C(=O)Nc1cc2c(Nc3ccc(F)c(Cl)c3)ncnc2cc1O[C@H]1CCOC1 [Afatinib], the “cell viability of combination” value (HCI01) is reported as 44.4 and the “cell viability of combination” value (WHIM2) is reported as 36.7.
